The source of these data is PubChem BioAssay AID651550 (National Center for Advancing Translational Sciences (NCATS), 2012).

Out of some 360,000 compounds screened, about 1,100 (0.31%) were called active. What follows is part of a selection rich in actives, with near analogues and random picks from the rest. Unmarked numbers belong to inactive results. Cut-off read from the data, not from the text of the source: active = activity change below about -80%; inconclusive = mostly about -51% to -80%; inactive = weaker than that.
% is set by controls: 0 for no effect and ±100 for the full control effect.

This assay addresses RAC-alpha serine/threonine-protein kinase (Homo sapiens) (UniProt P31749). Briefly: HTS Assay for Inhibitors of Akt Phophorylation: Primary Screen. The conditions noted are these: Neuro2A IGF-stimulated pAkt S473 HTRF, 20 min; at 50 µM, active compounds read low. From the text:
The serine/threonine protein kinase Akt (protein kinase B) regulates various cellular processes, including cell survival, growth, proliferation, migration and differentiation. It has been well established that Akt is activated through two essential steps involving membrane translocation and phosphorylation. Cytosolic Akt is recruited to the plasma membrane via the interaction between the PH domain and membrane PIP3 produced by phosphoinositide-3 kinase (PI3K) upon growth factor receptor stimulation. The membrane-Akt interaction results in conformational changes of Akt, enabling its activation through phosphorylation at T308 in the kinase domain and at S473 in the C-terminal hydrophobic motif by PDK1 and mTOR-rictor complex (mTORC2), respectively. […] These findings indicate that S473 phosphorylation, as an important modulator of Akt activation, may be a valuable drug target for cell growth, survival, proliferation and differentiation. These inhibitors also may have significant therapeutic potential with fewer side effects, especially for the conditions involving hyperactive Akt signaling, such as cancer and Alzheimer's disease.
To this end, a miniaturized assay was developed to be screened against the Molecular Libraries Small Molecule Repository (MLSMR).
NIH Chemical Genomics Center [NCGC]
NIH Molecular Libraries Probe Centers Network [MLPCN]
Assay Submitter (PI): Hee-Yong Kim, National Institute on Alcohol Abuse and Alcoholism
3 uL of Neuro2A cell suspension in DMEM containing 0.5% FBS and […] antibiotics mix was plated in a white solid bottom tissue culture-treated 1536-well plate (Greiner Bio-One, Monroe, NC) at 4,500 cells per well and incubated overnight at 37 deg C. 23 nL/well of compound solutions in DMSO was added with Pintool transfer (Kalypsis, San Diego, CA) at single […] final concentration. Then, the cells were stimulated with 1.5 uL of IGF (6 nM final concentration) and incubated at 37 deg C for 20 min. The reaction was terminated by the addition of 1.5 uL blocking reagent mixed with lysis buffer (1:25 correspondingly) provided with HTRF(R) Phospho Akt (Ser473) kit (Cisbio US, Bedford, MA), with following incubation for 50 min at ambient temperature. The detection HTRF conjugates from the kit were prepared according to the protocol, pre-mixed 1:1 prior to dispensing, and 2 uL/well was added with BioRAPTR FRD dispenser (Beckman Coulter). The assay plates were incubated for 24 hours at ambient temperature, and the HTRF fluorescence was measured using Envision plate reader (PerkinElmer) with excitation at 330nm, emission at 615nm (Eu(3)-Cryptate donor signal) and 665nm (d2 acceptor signal). The ratio of […] was calculated for each well.
For `CCCCCc1c(Cc2ccccc2)ncn1CCc1ccccc1OC`, the activity change entry was “inactive”.
With `O=C(Nc1ccc2c(c1)C(=O)OC2)Nc1cccc2ccccc12` the entry was “inactive”; with `CCn1cc(C(=O)NCC2CCCO2)c(=O)c2cc(S(=O)(=O)N3CCCCC3)ccc21` (stereo not given), -109% (active).
With `Cc1[nH]c2ccccc2c1C(=O)c1cc([C@H](NC(=O)OC(C)(C)C)C(C)C)sc1N` the entry was “inactive”.
As for `CCN(CC)CCCN=C(N)N`, the activity change result is “inactive”.
In the case of `COc1ccc(-n2ncc3c(SCC(=O)NNC(C)=O)ncnc32)cc1`, the activity change result was “inactive”.
In the case of `O=C(NCc1ccccc1Cl)c1csc2c1CCCCC2`, the activity change was -106% (active).
As to `COC(=O)C[C@H]1C=C[C@H](NC(=O)c2ccc(F)cc2)[C@@H](CO)O1`, the activity change entry was “inactive”.
The result for `O=C(O)Cc1csc(-c2cccc(Oc3ccccc3)c2)n1` reads “inactive”; that for `CC(=O)N1CCC(C(=O)Nc2nc(-c3ccccc3)ns2)CC1`, “inactive”.
The result for `C=CCNc1nc(C)nc(OC)n1` reads “inactive”; that for `CCCc1cc(=O)[nH]c(SCC(=O)Nc2sc3c(c2C#N)CCCC3)n1`, “inactive”; that for `O=C(C(=O)N1CCC(c2ccccc2)CC1)c1ccccc1`, “inactive”.
Consider `COC(=O)[C@@]12C[C@@H](CC(=O)N3CCCCC3)C(=O)N(Cc3ccc4c(c3)OCO4)C1=CCC(C)(C)C2`, for which the activity change result was “inactive”.
On to `Cc1cc(F)ccc1NC(=O)C(C)n1c2ccccc2c2nc(=O)cc(C)n21` (stereo not given), for which the activity change result is “inactive”.
The result for `Cc1cccc(C(=O)OC(C)CN2CCN(C)CC2)c1` (stereo not given) reads “inactive”.
As to `COc1ccc(C(CNC(=O)CSc2ccccc2)N2CCOCC2)cc1` (stereo not given), the activity change entry was “inactive”.
With `COc1ccc(C(C(=O)Nc2c(C)cccc2C)N2CCN(c3ccc(C)cc3)CC2)cc1` (stereo not given) the entry was “inactive”; with `O=C1C=C(c2ccc(Cl)cc2)C(=O)N1Nc1ccccc1`, -112% (active).
Take `Cc1cccc(C)c1NC(=O)C(c1ccc(C(F)(F)F)cc1)n1c(=O)c(-c2ccco2)nc2ccccc21` (stereo not given): the activity change entry is “inactive”.
With `N#Cc1c(NC(=O)CSc2nc3ccccc3c(=O)n2Cc2ccco2)sc2c1CCCC2` the figure was -91.1% (active).
With `COC(=O)C[C@H]1C=C[C@@H](NS(=O)(=O)c2ccc(C)cc2)[C@@H](CO)O1` the entry was “inactive”; with `COc1ccc(-n2ncc3c(N4CCc5ccccc54)ncnc32)cc1`, -95.4% (active).
The result for `CCCCOCCCNC(=O)C[C@@H]1C[C@@]2(C(=O)OCC)CCCC=C2N(CCC2=CCCCC2)C1=O` reads “inactive”; that for `c1ccc(Nc2nc(-c3ccncc3)cs2)nc1`, -89.8% (active).
As to `COc1ccc(C(C(=O)NCc2ccccc2)n2c(=O)c(-c3ccccc3)nc3ccccc32)cc1` (stereo not given), the activity change result is “inactive”.
As for `C=CCNC(=O)CC12CC3CC(C1)CC(CC(=O)NCC=C)(C3)C2`, the activity change entry is “inactive”.
With `CC(=O)NS(=O)(=O)c1ccc(NC(=O)/C=C/c2ccccc2Cl)cc1` the entry was “inactive”.
With `O=C(CCS(=O)(=O)c1cccc2nonc12)NCCc1ccccc1Cl` the figure was 2.49%.
With `Cc1cccc(C(=O)Nc2ccc(C(=O)/C=C/c3cccs3)cc2)c1` the figure was -121% (active); with `Cc1nc2c(c(C)nn2-c2ccccc2)c(C)c1C`, “inactive”.
As to `COc1cccc(-c2ccc3c(c2)N(Cc2ccccc2OC)C(=O)C(C)S3)c1` (stereo not given), the activity change entry is “inactive”.
On to `COc1ccc(C2/C(=C(/O)c3ccc(OC(C)C)cc3)C(=O)C(=O)N2CCCN2CCOCC2)cc1` (stereo not given), for which the activity change result is “inactive”.
With `COc1nc(NCc2ccc(Cl)cc2)nc(OC)n1` the figure was 1.36%; with `CCn1cc(C(=O)N2CC(C)CC(C)C2)c(=O)c2cc(S(=O)(=O)N3CCCC3)ccc21` (stereo not given), “inactive”.
As for `Cc1cccc2cc(CN(Cc3nnnn3Cc3ccccc3)C3CCCC3)c(=O)[nH]c12`, the activity change result was “inactive”.
On to `COc1ccc(OCC(=O)NCCc2ccc(S(N)(=O)=O)cc2)cc1`, for which the activity change is -119% (active).
Take `COc1ccc(S(=O)(=O)N[C@@H]2C=C[C@@H](CC(=O)N3CCc4ccccc4C3)O[C@@H]2CO)cc1`: the activity change entry is “inactive”.
With `Cc1cccc(OCc2nnc(SCc3nc4cc(C(F)(F)F)ccc4c(=O)[nH]3)o2)c1` the figure was -3.13%.
The result for `CCOc1ccc(NC(=O)CCS(=O)(=O)c2cccc3nsnc23)cc1` reads “inactive”.
Turning to `CCCCCNC(=O)C(c1ccc(OC)cc1)n1c(=O)c(-c2ccccc2)nc2ccccc21` (stereo not given), the activity change entry was “inactive”.
On to `O=C(O)CSc1nnc(-c2ccc3c(c2)OCO3)n1-c1ccccc1`, for which the activity change result is “inactive”.
The result for `CC(=O)OCc1cc2cc(C)ccc2[nH]c1=O` reads -102% (active); that for `CSc1ccc(-c2c(C#N)c(N)nc3c2c(C)nn3-c2ccccc2)cc1`, -83.6% (active).
Consider `O=C(c1cc2cc(Br)cc(Br)c2oc1=O)N1CCOCC1`, for which the activity change entry is “inactive”.
`O=C(O)CCN1C(=O)CC2(CCCCC2)C1=O`: the activity change was -117% (active).
The result for `CC1(C(=O)NS(=O)(=O)c2cccc(F)c2)CCN1C(=O)Cc1cc(F)ccc1F` (stereo not given) reads “inactive”.
The result for `Cc1ccc2nc(Nc3ncc4c(n3)CC(C)(C)CC4=O)nc(C)c2c1` reads “inactive”; that for `CC1CC(C)CN(CCCNC(=O)c2csc3c2CCCCC3)C1` (stereo not given), “inactive”.
In the case of `COCc1cc(C)nc(SCC(=O)Nc2cccc(C)c2)c1C#N`, the activity change entry is “inactive”.
